Data on seven sequences can be found in publication PMC5700166.

The target of experiment [1] is T1, GST-Nv-NF-kB (Ser allele) (Nematostella vectensis, UniProt A7UNT2 2-411).
T1 sequence: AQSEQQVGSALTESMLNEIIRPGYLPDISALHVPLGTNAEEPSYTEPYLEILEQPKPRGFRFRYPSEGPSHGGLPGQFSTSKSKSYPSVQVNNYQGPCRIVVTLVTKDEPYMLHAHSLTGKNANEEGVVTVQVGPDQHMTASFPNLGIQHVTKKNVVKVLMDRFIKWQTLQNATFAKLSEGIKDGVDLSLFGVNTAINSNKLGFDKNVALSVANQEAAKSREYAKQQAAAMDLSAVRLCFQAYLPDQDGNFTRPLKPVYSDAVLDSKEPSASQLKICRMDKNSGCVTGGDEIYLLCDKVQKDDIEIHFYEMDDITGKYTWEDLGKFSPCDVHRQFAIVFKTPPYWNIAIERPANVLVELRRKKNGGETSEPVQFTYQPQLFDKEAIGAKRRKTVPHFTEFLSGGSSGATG
The experiment is described as follows: protein-binding microarray (PBM); PBM: ~300 nM protein, 6 mM HEPES pH 7.8, 80 mM KCl, 0.5 mM EDTA, 0.5 mM EGTA, 6% glycerol, 35 ng/ul poly-dIdC, 1% milk, 1 h, room temperature; Ap Aiptasia and Nv Nematostella (sea anemones) / Co Capsaspora / Aq Amphimedon (sponge) / Dm Drosophila / Hu human; RHD is the Rel homology domain; high values mean tight binding. The note with it: dsDNA, one strand shown.

For experiment [2], the target named is GST-Hu-p50 (Homo sapiens, UniProt P19838 7-356). The description is as above. The note with it: dsDNA, one strand shown.
Sequence of GST-Hu-p50 (P19838 7-356): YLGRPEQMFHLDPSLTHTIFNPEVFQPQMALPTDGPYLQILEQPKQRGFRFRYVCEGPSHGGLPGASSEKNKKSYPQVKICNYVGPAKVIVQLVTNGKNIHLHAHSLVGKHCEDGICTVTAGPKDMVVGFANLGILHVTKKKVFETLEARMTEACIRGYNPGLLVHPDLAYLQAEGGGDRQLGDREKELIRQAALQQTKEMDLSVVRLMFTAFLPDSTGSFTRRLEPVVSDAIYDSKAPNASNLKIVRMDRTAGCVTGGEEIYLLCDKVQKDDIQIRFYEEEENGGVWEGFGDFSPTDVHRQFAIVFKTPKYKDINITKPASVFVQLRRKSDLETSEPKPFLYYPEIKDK

With “CCGATTAACATCAAAAACTCCCATGATGTTAATCGGGTCTTGATTCGCTTGACGCTGCTG”, the binding signal was 4.52 z-score in experiment [1] and 4.38 z-score in experiment [2].
For the sequence “CCGATTAACATCACGGAAGTCCCTGATGTTAATCGGGTCTTGATTCGCTTGACGCTGCTG”, the binding signal in experiment [1] stood at 5.32 z-score; in experiment [2], 4.43 z-score.
The like results for “CCGATTAACATCAGGGGGTGAAATGATGTTAATCGGGTCTTGATTCGCTTGACGCTGCTG” were, in that order, 4.3 z-score and 4.19 z-score.
Turning to “CCGATTAACATCAGGGAAAAGAATGATGTTAATCGGGTCTTGATTCGCTTGACGCTGCTG”, the binding signal in experiment [1] was found to be 4.96 z-score; in experiment [2], 2.53 z-score.
As to “CCGATTAACATCAAGTACCCCCCTGATGTTAATCGGGTCTTGATTCGCTTGACGCTGCTG”, the binding signal in experiment [1] is 4.15 z-score; in experiment [2] it was 3.94 z-score.
The like results for “CCGATTAACATCAGGGGGGGTTATGATGTTAATCGGGTCTTGATTCGCTTGACGCTGCTG” were, in that order, 4.34 z-score and 4.91 z-score.
For “CCGATTAACATCAACTTTCCCAGTGATGTTAATCGGGTCTTGATTCGCTTGACGCTGCTG” the same measures were 1.7 z-score and 1.59 z-score.
